The whole screen tested about 290,000 compounds, of which about 3,000 (1%) were called active. This is one part of a sample in which actives are shown more often than they occur. Rule as the data show it: active = inhibition mostly above about 36% (no sharp cut-off); inactive = mostly below about 34%.
Assay: inhibition of NOD1-driven NF-kB reporter – cell-based, luminescence, uHTS, primary screen (AID 1578);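 also: HEK-293T reporter cells stimulated with the NOD1 agonist gamma-tri-DAP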
Conditions: NOD1-driven NF-kB luciferase reporter cells, at 4 µM, hits give high values
In the case of `Cc1nccn1CC(=O)N/N=C/c1cc(Br)cs1`, the inhibition is reported as -0.6% (inactive). For `CSc1nncc(-c2ccc(F)cc2)n1`, the inhibition was 12.5% (inactive). With `CC(C)Cn1c(N)c(C(=O)COC(=O)c2ccccc2Cl)c(=O)n(C)c1=O` the inhibition was -12.9% (inactive). In the case of `O=C(C/C=N\OCc1ccc(Cl)cc1Cl)Nc1ccccc1`, the inhibition is reported as -17% (inactive). For `CC(C)c1ccc(NC2CCCN(C(=O)c3cccc(N4CCNC4=O)c3)C2)cc1` (centres undefined), the inhibition was 30.5% (inactive). For `CC1=CC(C)(C)N(C(=O)CN2C(=O)CCC2=O)c2ccc(C)cc21`, the inhibition was -11.3% (inactive). For `CCOC(=O)C1CCN(C(=O)CSCc2nc(-c3ccc(OCC)cc3)oc2C)CC1`, the inhibition was -2.1% (inactive). In the case of `Clc1ccc(-n2nnc(-c3nccs3)n2)cc1Cl`, the inhibition is reported as 110% (active). With `C=CCNc1cnn(-c2ccc(C)cc2)c(=O)c1Sc1ccc(C)cc1` the inhibition was 11.6% (inactive). With `CC[n+]1ccccc1/C=C/c1ccc(N(C)C)cc1` the inhibition was 40.5% (inactive). For `c1cc2[nH]snc2c2nc(C3CC3)nc12`, the inhibition was 63.2% (active). With `COc1ccc2nc(NC(C)=O)sc2c1` the inhibition was -12.9% (inactive). For `O=C(CSc1nc2scc(-c3ccccc3)c2c(=O)[nH]1)N1CCCCC1`, the inhibition was -9.2% (inactive). In the case of `Cc1coc2cc3oc(=O)c(CC(=O)N[C@@H](CC(C)C)C(=O)O)c(C)c3cc12`, the inhibition is reported as -5.8% (inactive). With `Cc1cc(C)c(C#N)c(SCC(=O)c2ccccc2)n1` the inhibition was -26.8% (inactive). For `CCc1nccn1Cc1cc(C=O)ccc1OC`, the inhibition was 15% (inactive). With `O=C(Nc1ccc(S(=O)(=O)N2CCCC2)cc1)c1cc(=O)c2ccccc2o1` the inhibition was -3.6% (inactive). For `COCCN=C1OC(=O)N2C(=O)C3=C4[C@@H](C[C@H]5C(=O)N(c6ccccc6)C(=O)[C@H]5[C@H]4[C@@]12Cc1ccccc1)[C@H]1C(=O)N(c2ccccc2)C(=O)[C@H]1[C@H]3C`, the inhibition was 4.5% (inactive). With `CN(C)C(=O)CSc1cccc2cccnc12` the inhibition was 85.5% (inactive). For `Cc1cc(Cl)ccc1OCC(=O)NCCCCc1ccccc1`, the inhibition was -5.1% (inactive). In the case of `O=C(NNS(=O)(=O)c1ccccc1)C1CC(c2cccnc2)=NO1` (centres undefined), the inhibition is reported as -32.5% (inactive). With `CCNS(=O)(=O)c1ccc2c(c1)NCC2` the inhibition was -16.1% (inactive). In the case of `COc1ccc(C(=O)C[n+]2ccc3ccccc3c2C)cc1`, the inhibition is reported as -2.3% (inactive). For `COc1ccc(CN2CCSc3sccc3C2=O)cc1`, the inhibition was -4.1% (inactive). With `O=C(O)CSc1nc(-c2ccccc2)cc(=O)[nH]1` the inhibition was -22.9% (inactive). For `CCN(CC)CCNC1=CC(=O)OC12CCCCC2`, the inhibition was -19.3% (inactive). With `FC(F)(F)c1cccc(Cn2cnc(NC(=S)NCCc3ccccc3)n2)c1` the inhibition was -22.4% (inactive). With `O=C1NC(=O)/C(=C\c2ccc(O)cc2O)S1` the inhibition was -22.3% (inactive). With `O=S(=O)(/N=C(/Nc1cc(N2CCOCC2)ncn1)c1ccccc1)c1ccccc1` the inhibition was 0.2% (inactive). For `CCCOc1c(Br)cc(/C=N/O)cc1OC`, the inhibition was 6% (inactive). For `Cn1c(-c2ccc(F)cc2)cnc1SCC(=O)N1CCCCC1`, the inhibition was -31.8% (inactive). In the case of `CCOC(=O)C(=Cc1ccccc1OC)C(=O)OCC`, the inhibition is reported as 47.6% (active). In the case of `CC1=NN(C(=O)c2ccc(Cn3nc(C)c([N+](=O)[O-])c3C)o2)C(O)(C(F)(F)F)C1` (centres undefined), the inhibition is reported as -21.3% (inactive). In the case of `CCOC(=O)Cc1csc(NC(=O)CN2CCN(CC)CC2)n1`, the inhibition is reported as -2.4% (inactive). With `CC(=O)c1sc(N/N=C\c2cccc(Br)c2)nc1C` the inhibition was 3.9% (inactive). For `Nc1ccc(S(=O)(=O)Nc2nccc(/C=C/c3ccc(Cl)cc3)n2)cc1`, the inhibition was 22.2% (inactive). For `Oc1[nH]c2c(Cl)cc(Cl)cc2c1N=NC(=S)NCC1CCCO1` (centres undefined), the inhibition was 104% (active). For `COc1ccccc1C(=O)NC1CC2CCC(C1)N2Cc1ccccc1` (centres undefined), the inhibition was -9.7% (inactive). In the case of `O=C(/C=C/c1ccc([N+](=O)[O-])cc1)Nc1ncc([N+](=O)[O-])s1`, the inhibition is reported as 54.9% (active). In the case of `COC(=O)c1nn(-c2ccc3c(c2)CCN3C(C)=O)cc1O`, the inhibition is reported as 78.5% (active). In the case of `CC1CCCC(C)N1C(=O)CSc1nc2c(c(=O)n(C)c(=O)n2C)n1C` (centres undefined), the inhibition is reported as -1% (inactive). In the case of `Cc1ccc(-n2cc(C(=O)O)c(=O)cc2C)c(C)c1`, the inhibition is reported as -25.8% (inactive). With `Nc1cc(=O)[nH]c(SCc2ccccc2Cl)n1` the inhibition was -3.2% (inactive). In the case of `Oc1ccc(/C=C/c2ccc3ccccc3n2)cc1`, the inhibition is reported as 50.2% (active). In the case of `COc1ccc(NC(=O)CN2C(=O)NC(C)(c3ccccc3)C2=O)cc1Cl` (centres undefined), the inhibition is reported as -50.5% (inactive). For `N#Cc1ccc(-n2c(-c3ccccc3)nnc2-c2ccccc2)cc1C#N`, the inhibition was 42.1% (active). With `O=C(Oc1cccc2cccnc12)c1cccc([N+](=O)[O-])c1` the inhibition was -8.5% (inactive). In the case of `CCc1ccc(OCc2nnc(SCCN3CCOCC3)n2CC)cc1`, the inhibition is reported as -13.7% (inactive). With `COc1ccc(CCNC(=O)Cn2c(=O)n(-c3cc(F)ccc3F)c(=O)c3sccc32)cc1OC` the inhibition was -47.6% (inactive). In the case of `O=C1CSC(c2cn(-c3ccccc3)nc2-c2cc3ccccc3oc2=O)N1Cc1ccco1` (centres undefined), the inhibition is reported as 3.1% (inactive). For `CC(C)(C)c1ccc(C(=O)N2CCN(c3nc4ccccc4o3)CC2)cc1`, the inhibition was 28.1% (inactive). With `COc1cc(C(=O)NCCNC(=O)c2cc(OC)c(C)c(OC)c2)cc(OC)c1C` the inhibition was -45.1% (inactive). In the case of `Cc1ccc(S(=O)(=O)n2cc(-c3ccccc3)c(N)n2)cc1`, the inhibition is reported as -4.9% (inactive). For `COCCCN=C1NN=C(c2cc(C)n(Cc3ccccc3Cl)c2C)CS1`, the inhibition was -46.7% (inactive). In the case of `CCOC(=O)c1cccc(N2C(=O)C3C4C=CC(CC4)C3C2=O)c1` (centres undefined), the inhibition is reported as 7.8% (inactive). For `CCCCNC(=O)Cn1c(-c2ccc(OC)cc2)noc1=O`, the inhibition was -2.3% (inactive). With `Cc1onc(-c2ccccc2Cl)c1C(=O)N/N=C(\N)COc1ccc(Cl)cc1` the inhibition was 8.6% (inactive). With `Cc1ccc(NC(=O)c2cc3ccccc3oc2=O)cc1S(=O)(=O)N(C)C` the inhibition was 98.1% (active). In the case of `O=C(CC1C(=O)NCCN1Cc1ccc(-c2ccccc2)cc1)NCCCn1cccn1` (centres undefined), the inhibition is reported as -27.9% (inactive). For `CCOC(=O)NNC(=O)CCn1c2c(c3ccccc31)CCCC2`, the inhibition was 55.3% (active). For `CCCNC(=O)c1onc(CSc2cccc(OC)c2)c1C(=O)NCCC`, the inhibition was -4% (inactive). With `COCCNC(=O)CCCCCN1C(=O)CCC1=O` the inhibition was 48.6% (active). In the case of `COc1cc(/C=N/Nc2snc(SC)c2C#N)ccc1O`, the inhibition is reported as 63.7% (inactive). For `Nc1nc(Nc2ccccc2)nc2ccccc12`, the inhibition was -85.2% (inactive).

Source: PubChem BioAssay AID1578 (Sanford-Burnham Center for Chemical Genomics, 2009)
